“And” between values parts separate entries of the source, which are not always exact repeats. Identical values can stand only once. Some structures have more than one record in an assay (separate samples or runs), and their calls can disagree. The source made the active and inactive calls. The calls were made as follows: active = hit-call score of the fitted dose curve at least 0.9, where 1 is the maximum; inactive = score below 0.9.

In general, AC50 refers to the concentration at which the activity in the assay is half-maximal.

Read-out in the assay: Interleukin-8 (IL8), CXCL8 (gene 3576)
Nature of the assay: BSK_SAg_IL8: BioMAP Diversity Plus: SAg Assay for Interleukin-8 (IL8) Biomarker Activity (AID 2283094). To be noted: primary human HUVEC with PBMC; actives raise or lower the signal. The method, then: BSK_SAg is a cell-based, multiplexed-readout assay that uses umbilical vein endothelium and peripheral blood mononuclear cells, a human vascular primary cell co-culture, with measurements taken at 24 hours after chemical dosing in a 96-well plate.BSK_SAg_IL8 is an assay component measured in the BSK_SAg assay. It measures IL-8 antibody related to regulation of gene expression using ELISA technology.Data from the assay component BSK_SAg_IL8 was analyzed into 1 assay endpoint. This assay endpoint, BSK_SAg_IL8, was analyzed with bidirectional fitting relative to DMSO as the negative control and baseline of activity. Using a type of binding reporter, gain or loss-of-signal activity can be used to understand changes in the signaling as they relate to the gene CXCL8. Furthermore, this assay endpoint can be referred to as a primary readout, because this assay has produced multiple assay endpoints where this one serves a signaling function. To generalize the intended target to other relatable targets, this assay endpoint is annotated to the cytokine intended target family, where the subfamily is interleukins.
The levels of cell surface (or secreted, indicated by the prefix "s") biomarker endpoints were measured by ELISA. Overt cytotoxicity to cells in confluent adherent cultures (all systems other than the BT system) was assessed by measuring total protein levels using sulforhodamine B (SRB) staining in parallel cultures at the time of biomarker measurements, indicated as SRB endpoints. For proliferation assays for adherent cell types, individual cell types are cultured at sub-confluence and relative cell numbers quantified by SRB staining at time points optimized for each system (48 h: 3C and CASM3C systems; 72 h: BT and HDF3CGF systems; 96 h: SAg system). SRB was performed by staining cells with 0.1% SRB after fixation with 10% TCA and reading wells at 560 nm.Viability and proliferation of PBMC (T cells) was quantified by Alamar Blue reduction for the SAg and BT systems. For PBMC viability (referred to as PBMC Cytotoxicity within the assay endpoint names), cells were plated (75,000/well in a 96-well plate) and then chemical samples added for 1 h before addition of activators, SEB and TSST-1 (20 ng/mL final concentration each). Cells were incubated for 90 h. Then, Alamar Blue (20 uL/well) (Invitrogen, Cat DAL1100) was added for 6 h, and the plates were read with a fluorescence microplate reader at 546/580 nm (excitation/emission). For PBMC proliferation, cells were plated and activated as above but incubated for only 16 h prior to addition of Alamar Blue. Plates were read after 6 h.
Consider `FC(F)(I)C(F)(F)C(F)(F)C(F)(F)C(F)(F)C(F)(F)I`, for which the AC50 was 9.66 µM (active) and 45 µM (active) and 41.6 µM (active); the outcome was inactive. `C[C@@H]1C[C@H]2[C@@H]3CCC4=CC(=O)C=C[C@]4(C)[C@@]3(F)[C@@H](O)C[C@]2(C)[C@@]1(O)C(=O)COP(=O)(O)O`: the outcome was inactive and the AC50 was 6.07 µM (active). Consider `Oc1cc2ccccc2c2ccccc12`, for which the AC50 was 9.87 µM (active). As to `COC(=O)CCCCC(=O)OC`, the outcome was inactive.

`Cc1oc(-c2ccccc2)nc1CCOc1ccc(C[C@H](Nc2ccccc2C(=O)c2ccccc2)C(=O)O)cc1`: the AC50 is 15.8 µM (active). On to `CC1=C(/C=C/C(C)=C/C=C/C(C)=C/C(=O)O)C(C)(C)CCC1`, for which the outcome was inactive. With `OCCC(F)(F)C(F)(F)C(F)(F)C(F)(F)C(F)(F)C(F)(F)C(F)(F)C(F)(F)F`, the AC50 is 41.5 µM (active) and 24.6 µM (active); the outcome was inactive. For the compound `CCCCCCCCCCCCN1CCCC1=O`, the AC50 was 20 µM (active). Still for that read-out and setting: the result for `CCCCCCCCCCCCCC[N+](C)(C)C` reads 3.2 µM (active). As to `CCCCC(CC)COC(=O)CCCCC(=O)OCc1ccccc1` (stereo not given), the result was inactive.

Consider `CCc1ccc(CCOc2ccc(CC3SC(=O)NC3=O)cc2)nc1` (stereo not given), for which the result was inactive. Turning to `CCCCOCCO`, the result was inactive. Still for that read-out and setting: the entry for `CCCCC(CC)COC(=O)CCCCC(=O)OCC(CC)CCCC` (stereo not given) is “inactive”; for `c1ccc2c(c1)Cc1ccccc1-2` it is “inactive”. On to `CCCOc1sc(C(=O)N2CCC(c3cc(CN)ccc3F)CC2)c(C)c1Br`, for which the AC50 was 7.78 µM (active). In the case of `CCOC(=O)CC(O)(CC(=O)OCC)C(=O)OCC`, the result was inactive. For the compound `CCCCCCCCC(=O)O`, the result was inactive. `CCCCCCC(=O)O`: the result was inactive.

On to `C#C[C@]1(O)CC[C@H]2[C@@H]3CCC4=CC(=O)CC[C@@H]4[C@H]3CC[C@@]21C`, for which the result was inactive. The same measure, in the same setting: the result for `O=c1c(-c2ccc(O)cc2)coc2cc(O)ccc12` reads “inactive”. Same read-out and setting: the result for `C=C(C)C(=O)OCCC(F)(F)C(F)(F)C(F)(F)C(F)(F)C(F)(F)C(F)(F)F` reads “inactive”; that for `CC(C)(C)c1cc(C(C)(C)C)c(O)c(C(C)(C)C)c1`, “inactive”. Same read-out and setting: the result for `CC(C)CCCCCCOC(=O)CCCCC(=O)OCCCCCCC(C)C` reads “inactive”; that for `O=[N+]([O-])c1ccc(O)cc1`, “inactive”; that for `CN1CCC[C@H]1c1cccnc1`, “inactive”. Turning to `Oc1cccc(O)c1`, the result was inactive. Still for that read-out and setting: the entry for `Nc1cccc2c(N)cccc12` is “inactive”. Turning to `O=C(O)Cc1cc(I)c(Oc2cc(I)c(O)c(I)c2)c(I)c1`, the AC50 is 13.4 µM (active). `OCCC(F)(F)C(F)(F)C(F)(F)C(F)(F)C(F)(F)C(F)(F)F`: the AC50 is 46.1 µM (active) and the outcome was inactive. Turning to `c1ccc2cc3c(ccc4ccccc43)cc2c1`, the outcome was inactive. Regarding `CN1CCN(c2ccccc2/C=C2\SCCN(c3ccc(Cl)c(Cl)c3)C2=O)CC1`, the AC50 was 20 µM (active). Take `CC[C@H](C)[C@@H](C(=O)O)n1sc2ccccc2c1=O`: the outcome was inactive.

Regarding `CCCCCCCC(=O)O`, the result was inactive. As for `CN(C)C=O`, the outcome was inactive.

Consider `CCCOC(=O)c1ccc(O)cc1`, for which the outcome was inactive.

For the compound `CC(C)(C)c1cccc(C(C)(C)C)c1O`, the outcome was inactive.

For the origin of these results see PubChem BioAssay (EPA / NIEHS).
